Assay results from PubChem BioAssay AID777 (Sanford-Burnham Center for Chemical Genomics, 2007).
In all, about 96,000 compounds went through this assay and about 19,000 (20%) were called active. Not all results are given here. Values without a mark were called inactive.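 How the source made its calls: active means blocking of liver enzyme CYP2C9 beyond about 50% at 5 µM (limit read from the data); inactive means the rest.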

Biological target: Cytochrome P450 2C9 (Homo sapiens) (UniProt P11712)
Assay: blockers of cytochrome P450 2C9 activity – biochemical, luminescence, ADME assay, primary screen (AID 777)
Details: CYP2C9 Supersomes, luciferin-H conversion, at 5 µM, stronger effect = higher value

Chain of Cytochrome P450 2C9 (Homo sapiens) (P11712 whole entry, looked up): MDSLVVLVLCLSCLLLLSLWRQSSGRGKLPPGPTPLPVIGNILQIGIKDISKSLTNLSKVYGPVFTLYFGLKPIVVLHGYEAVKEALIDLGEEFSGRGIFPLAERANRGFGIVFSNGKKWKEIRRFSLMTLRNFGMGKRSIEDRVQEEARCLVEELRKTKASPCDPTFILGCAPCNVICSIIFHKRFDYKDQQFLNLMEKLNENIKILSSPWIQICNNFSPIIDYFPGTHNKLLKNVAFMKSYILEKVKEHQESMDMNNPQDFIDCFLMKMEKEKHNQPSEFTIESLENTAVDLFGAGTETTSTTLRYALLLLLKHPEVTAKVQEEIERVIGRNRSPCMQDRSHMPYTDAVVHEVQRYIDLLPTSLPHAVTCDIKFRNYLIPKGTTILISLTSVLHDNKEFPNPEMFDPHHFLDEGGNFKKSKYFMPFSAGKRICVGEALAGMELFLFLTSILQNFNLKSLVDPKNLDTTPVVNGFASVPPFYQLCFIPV

Question: Which inhibition does the source give for `CCC/C(=N\O)c1c[nH]c2ccccc12` here?
Answer: 10.1%

Question: `COc1ccc(C(=O)C2CN(C)CC2C(=O)c2ccc(OC)cc2)cc1` (configuration not stated) was tested. Which inhibition did it give?
Answer: 12.4%

Question: For `O=C1NC(=O)C(C/C=C/c2ccccc2)C(=O)N1`, which inhibition is on record?
Answer: -3%

Question: With `CCN(CC)C(=O)c1ccc(NC(=O)c2cc(-n3cnnc3)ccc2Cl)cc1` as the molecule, how does the inhibition read?
Answer: 32.9%

Question: With `CC(C)c1ccc(O)c(CN2CCN(c3ccccc3)CC2)c1` as the molecule, how does the inhibition read?
Answer: 19.1%

Question: `CC(=O)c1c(O)n(C2CCCCCC2)c(=O)[nH]c1=O` was tested. Which inhibition did it give?
Answer: 82.9% (active)

Question: For `c1cncc(CNC2=NCCC2)c1`, which inhibition is on record?
Answer: -10.2%

Question: `CC12CN3CC(C)(CN(C1)C3c1cccs1)C2` (configuration not stated) was tested. Which inhibition did it give?
Answer: -10.5%

Question: `NC(=O)Nc1cccc(C(F)(F)F)c1` was tested. Which inhibition did it give?
Answer: -12.3%

Question: For `Cc1cccc(N2C(=O)NC(=O)/C(=C\c3cnn(-c4ccccc4)c3)C2=O)c1`, which inhibition is on record?
Answer: -9.5%

Question: Which inhibition does the source give for `CCC(=NCCCO)c1c(O)n(-c2ccc(OC)cc2)c(=O)[nH]c1=O` here?
Answer: -2.8%

Question: With `CC(=NCc1ccc2c(c1)OCO2)c1c(O)[nH]c(=O)[nH]c1=O` as the molecule, how does the inhibition read?
Answer: -11.9%

Question: With `CCOc1ccc(CN(CCCl)CCCl)cc1C(=O)OC` as the molecule, how does the inhibition read?
Answer: 97.3% (active)

Question: How did the inhibition turn out when `COc1cc(Cn2c(N)c(C(=O)NCc3ccco3)c3nc4ccccc4nc32)cc(OC)c1OC` was run?
Answer: 100% (active)

Question: For `c1ccc(C2NCc3ccccc3-n3cccc32)cc1` (configuration not stated), which inhibition is on record?
Answer: 19.1%

Question: `CCc1cccc2c(C#N)cn(CC(=O)N3CCOCC3)c12` was tested. Which inhibition did it give?
Answer: 37.3%

Question: How did the inhibition turn out when `CCOC(=O)c1c(N)n(CCN2CCOCC2)c2nc3ccccc3nc12` was run?
Answer: 25.6%

Question: With `CC(=O)c1ccc(OC(NC(=O)Cc2ccccc2)C(Cl)(Cl)Cl)cc1` (configuration not stated) as the molecule, how does the inhibition read?
Answer: 86.4% (active)

Question: `COC(=O)C(O)(c1ccc(NC(=O)c2ccco2)c(OC)c1)C(F)(F)F` (configuration not stated) was tested. Which inhibition did it give?
Answer: 75.9% (active)

Question: For `Cc1cccc(-n2c(C)nc3cc(C(=O)N4CCC5(CC4)OCCO5)ccc32)c1`, which inhibition is on record?
Answer: 13.7%

Question: Which inhibition does the source give for `COc1ccc(CCn2c(O)c(C=NCCCn3ccnc3)c(=O)[nH]c2=O)cc1OC` here?
Answer: 61.3% (active)

Question: Which inhibition does the source give for `Cc1ccc(P(=S)(c2ccc(C)o2)N2CCOCC2)o1` here?
Answer: 11%

Question: Which inhibition does the source give for `CCNc1nc2[nH]c(=O)c3c(c2s1)OC(N)=C(C#N)C3c1cccs1` (configuration not stated) here?
Answer: -5.9%

Question: With `CC1(C)C(c2ccccc2)=NC(c2cccnc2)=[N+]1[O-]` as the molecule, how does the inhibition read?
Answer: 38.2%

Question: With `CC[N+](CC)(CC)CCCCCCCCCC[N+](CC)(CC)CC` as the molecule, how does the inhibition read?
Answer: -4.4%

Question: For `O=C(O)C1CSC(c2cccnc2)N1` (configuration not stated), which inhibition is on record?
Answer: -16.9%

Question: Which inhibition does the source give for `CN1CCC(N(C)Cc2cccnc2)CC1` here?
Answer: -6.3%

Question: With `CCC(=NCc1ccco1)c1c(O)n(Cc2ccccc2)c(=O)[nH]c1=O` as the molecule, how does the inhibition read?
Answer: 35.4%

Question: Which inhibition does the source give for `O=c1c2ccccc2nc(-c2ccco2)n1-c1ccc(Br)cn1` here?
Answer: -4.8%

Question: Which inhibition does the source give for `Cc1cc(OCc2cc(C(=O)O)oc2C)c2c3c(c(=O)oc2c1)CCCC3` here?
Answer: 22.2%

Question: `Fc1cccc(F)c1CN1CCN(Cc2c(F)cccc2F)CC1` was tested. Which inhibition did it give?
Answer: 7.2%

Question: `Cn1c(O)c(C=NCCCC(=O)O)c(=O)n(C)c1=O` was tested. Which inhibition did it give?
Answer: -3.8%

Question: How did the inhibition turn out when `CCOP(=S)(OCC)SCOC(=O)NCC(=O)OC` was run?
Answer: 71.1% (active)

Question: Which inhibition does the source give for `CCCC(C)n1[nH]c(=O)c2c1NC(=O)CSC2c1ccc(OC)c(OC)c1` (configuration not stated) here?
Answer: 1.7%

Question: How did the inhibition turn out when `COc1ccc(-c2nc(CS(=O)CC(=O)N3CCC4(CC3)OCCO4)c(C)o2)cc1` (configuration not stated) was run?
Answer: 14.5%

Question: How did the inhibition turn out when `CNC(=O)N(C)c1nnc(C(C)(C)C)s1` was run?
Answer: -22.2%

Question: Which inhibition does the source give for `O=C(C1CC(=O)N(C2CCCC2)C1)N1CCC2(CC1)OCCO2` (configuration not stated) here?
Answer: 9.5%

Question: With `c1ccc2sc(C3CCCNC3)nc2c1` (configuration not stated) as the molecule, how does the inhibition read?
Answer: -23%

Question: Which inhibition does the source give for `CCOC(=O)c1c(-c2ccccc2)oc2ccc(OC(=O)N(C)C)cc12` here?
Answer: 55% (active)

Question: For `CCOC(=O)C1SC2(C(F)(F)C(F)F)CC1(O)c1c(c(OC)c3occc3c1OC)O2` (configuration not stated), which inhibition is on record?
Answer: 87% (active)

Question: With `N#Cc1ccc(Cn2cc(C(=O)c3ccco3)c3ccccc32)cc1` as the molecule, how does the inhibition read?
Answer: 77.3% (active)

Question: For `CC(=O)N1CN2CN(C(C)=O)CC(C(=O)c3ccc(Br)cc3)(C2)C1`, which inhibition is on record?
Answer: -14.6%

Question: For `N[C@@H](Cc1c[nH]c2ccccc12)c1nnc(SCc2c(F)cccc2Cl)o1`, which inhibition is on record?
Answer: 70.3% (active)

Question: Which inhibition does the source give for `CCOc1ccc(C2SCC(=O)Nc3c2c(C)nn3C2CCOC(C)(C)C2)cc1` (configuration not stated) here?
Answer: 7.4%

Question: How did the inhibition turn out when `CC(=C1C(=O)c2ccccc2C1=O)N1CCN(CCN=Cc2c(O)n(C)c(=O)n(C)c2=O)CC1` was run?
Answer: 43.2%

Question: `CCOC(=O)c1c(C)c(C(=O)N2CCC3(CC2)OCCO3)c(C)n1CC` was tested. Which inhibition did it give?
Answer: 31.2%

Question: `OC(CNC1CCCCC1)c1ccccc1` (configuration not stated) was tested. Which inhibition did it give?
Answer: 28.7%

Question: With `CCOC(=O)C(O)(c1ccc(N)c(OC)c1)C(F)(F)F` (configuration not stated) as the molecule, how does the inhibition read?
Answer: 25.7%

Question: Which inhibition does the source give for `CCCCCn1c(=O)c(C(=O)Nc2c(C)n(C)n(-c3ccccc3)c2=O)c(O)c2ccccc21` here?
Answer: 25.9%

Question: How did the inhibition turn out when `CN1CCN(C(=O)COc2ccc(C(C)(C)C)cc2Br)CC1` was run?
Answer: -18%

Question: With `CCc1nc2ccccc2c(=O)n1-c1cccc(OC)c1` as the molecule, how does the inhibition read?
Answer: -4%

Question: Which inhibition does the source give for `COc1ccc(CCn2c(O)c(C=NC3CC3)c(=O)[nH]c2=O)cc1OC` here?
Answer: 16.5%
